# Where a name gives a salt, the structure may show the parent alone.
# Key:
# Details in all cases: incubation time: 27 h, anaerobic, 37 °C;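 for the amine columns active = adjusted P below 0.05 in both replicates with a change the same way and a mean fold change under 0.8 or over 1.25; inactive = the rest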
# [1] = system: Clostridium sporogenes DSM 1664; experiment: growth (OD595) fold change vs plate DMSO controls (fold change (ratio)); higher = more growth
# Summary of the method: (§1)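 Each value is the mean of 2 biological replicates, and fold changes above 1.5 were set to NA. The underlying readings were taken at 595 nm from shaken anaerobic mGAM cultures in 96-well plates after 27 h at 37 °C. They were blank-subtracted, corrected for compound background using 20 µM compound solutions in water, and converted to OD with a calibration factor of 5. Growth is the fold change relative to the median of the plate DMSO controls.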
# [2] = system: Escherichia coli IAI1; experiment: as above
# Summary of the method: as §1
# [3] = system: Klebsiella aerogenes DSM 30053; experiment: as above
# Summary of the method: as §1
# [4] = system: Ruminococcus gnavus DSM 108212; experiment: as above
# Summary of the method: as §1
# [5] = system: Klebsiella aerogenes DSM 30053; experiment: fold change of Histamine concentration vs plate DMSO controls (fold change (ratio)); higher = more amine produced, active = hit call of the paper (significant change in both replicates, either direction)
# Summary of the method: (§2)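 Amines were quantified by LC–triple-quadrupole MS in dynamic MRM mode against external calibration curves, with drift correction within each batch. The samples were whole anaerobic mGAM cultures of four gut bacterial strains, grown for 27 h at 37 °C in 80 µL wells and extracted with cold acetonitrile/methanol with 0.1% formic acid, then centrifuged. Values are reported as fold change over DMSO controls on the same plate. The mean of 2 biological replicates is given.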
# [6] = system: Clostridium sporogenes DSM 1664; experiment: fold change of Tryptamine concentration vs plate DMSO controls (fold change (ratio)); higher = more amine produced, active = hit call of the paper (significant change in both replicates, either direction)
# Summary of the method: as §2
# [7] = system: Ruminococcus gnavus DSM 108212; experiment: as above
# Summary of the method: as §2
# [8] = system: Escherichia coli IAI1; experiment: fold change of Putrescine concentration vs plate DMSO controls (fold change (ratio)); higher = more amine produced, active = hit call of the paper (significant change in both replicates, either direction)
# Summary of the method: as §2
# [9] = system: Klebsiella aerogenes DSM 30053; experiment: as above
# Summary of the method: as §2
# [10] = system: Escherichia coli IAI1; experiment: fold change of Cadaverine concentration vs plate DMSO controls (fold change (ratio)); higher = more amine produced, active = hit call of the paper (significant change in both replicates, either direction)
# Summary of the method: as §2
# [11] = system: Klebsiella aerogenes DSM 30053; experiment: as above
# Summary of the method: as §2
# [12] = system: Ruminococcus gnavus DSM 108212; experiment: fold change of 2-Phenylethylamine concentration vs plate DMSO controls (fold change (ratio)); higher = more amine produced, active = hit call of the paper (significant change in both replicates, either direction)
# Summary of the method: as §2
SMILES,growth [1],growth [2],growth [3],growth [4],fold change of Histamine concentration [5],fold change of Tryptamine concentration [6],fold change of Tryptamine concentration [7],fold change of Putrescine concentration [8],fold change of Putrescine concentration [9],fold change of Cadaverine concentration [10],fold change of Cadaverine concentration [11],fold change of 2-Phenylethylamine concentration [12]
CC(C)Cc1ccc(CC(=O)O)cc1 [Ibufenac] (20 µM),1.08,1.1,1.06,1.24,0.908 (inactive),1.04 (inactive),1 (inactive),1.06 (inactive),1.01 (inactive),0.994 (inactive),1.01 (inactive),0.976 (inactive)
CCCNC(C)(C)COC(=O)c1ccccc1 [Meprylcaine hydrochloride] (20 µM),0.985,1.02,0.991,1.17,1.02 (inactive),1.01 (inactive),1.04 (inactive),1.01 (inactive),1 (inactive),1.04 (inactive),0.991 (inactive),1.01 (inactive)
C=C1CC[C@H](O)C/C1=C/C=C1\CCC[C@]2(C)[C@@H]([C@H](C)CCCC(C)C)CC[C@@H]12 [Cholecalciferol] (20 µM),0.913,0.971,0.962,1.05,1.08 (inactive),0.975 (inactive),1.03 (inactive),0.96 (inactive),1.01 (inactive),0.984 (inactive),1.07 (inactive),1.13 (inactive)
CC(=O)N1CCN(c2ccc(OCC3COC(Cn4ccnc4)(c4ccc(Cl)cc4Cl)O3)cc2)CC1 (stereo not drawn) [Ketoconazole] (20 µM),1.17,0.988,1,0.945,0.927 (inactive),1.03 (inactive),0.984 (inactive),1.04 (inactive),0.979 (inactive),1.02 (inactive),0.994 (inactive),0.937 (inactive)
CN(C)CCCN1c2ccccc2Sc2ccccc21 [Promazine hydrochloride] (20 µM),1.02,0.959,0.962,1,1.05 (inactive),1.1 (inactive),0.823 (inactive),0.916 (inactive),0.995 (inactive),1.03 (inactive),0.983 (inactive),0.829 (inactive)
COc1ccc(C(=O)CC(=O)c2ccc(C(C)(C)C)cc2)cc1 [Avobenzone] (20 µM),0.839,0.95,0.975,0.891,1.01 (inactive),0.932 (inactive),1.02 (inactive),0.998 (inactive),0.993 (inactive),1.05 (inactive),0.988 (inactive),1.08 (inactive)
Nc1ccc(O)c(C(=O)O)c1 [Mesalamine] (20 µM),0.832,0.983,0.985,0.924,1.06 (inactive),1.02 (inactive),1.01 (inactive),0.957 (inactive),1.01 (inactive),0.97 (inactive),0.98 (inactive),1.04 (inactive)
COc1cnc(NS(=O)(=O)c2ccc(N)cc2)nc1 [Sulfameter] (20 µM),0.997,0.976,0.981,1.35,1.01 (inactive),0.945 (inactive),1.03 (inactive),1.01 (inactive),0.996 (inactive),1.03 (inactive),0.987 (inactive),1.01 (inactive)
OC(CCN1CCCCC1)(c1ccccc1)C1CC2C=CC1C2 (stereo not drawn) [Biperiden hydrochloride] (20 µM),1.01,1.01,1.17,0.975,0.911 (inactive),0.995 (inactive),0.916 (inactive),1.04 (inactive),0.999 (inactive),0.899 (inactive),1.01 (inactive),0.935 (inactive)
CCCCC(=O)N(Cc1ccc(-c2ccccc2-c2nnn[nH]2)cc1)[C@H](C(=O)O)C(C)C [Valsartan] (20 µM),1.14,1.19,1.08,1.06,0.913 (inactive),1.05 (inactive),1.07 (inactive),1.17 (inactive),0.951 (inactive),0.941 (inactive),1.05 (inactive),1.12 (inactive)
N[C@@H]1CONC1=O [D-cycloserine] (20 µM),0.977,0.973,1.09,0.926,0.897 (inactive),0.958 (inactive),0.931 (inactive),1 (inactive),1.03 (inactive),1.02 (inactive),1.05 (inactive),0.868 (inactive)
CCOc1nc2cccc(C(=O)OCc3oc(=O)oc3C)c2n1Cc1ccc(-c2ccccc2-c2noc(=O)[nH]2)cc1 [Azilsartan medoxomil] (20 µM),1.04,1,0.984,1.1,1.04 (inactive),1.01 (inactive),1.07 (inactive),1.02 (inactive),1.01 (inactive),0.997 (inactive),0.999 (inactive),1.03 (inactive)
O=c1[nH]c(=O)n([C@H]2C[C@H](O)[C@@H](CO)O2)cc1C(F)(F)F [Trifluridine] (20 µM),1.14,1.04,0.99,0.913,1.09 (inactive),1.02 (inactive),1.07 (inactive),0.948 (inactive),0.972 (inactive),1.04 (inactive),0.975 (inactive),1.11 (inactive)
COc1ccc2cc([C@H](C)C(=O)O)ccc2c1 [(S)-Naproxen] (20 µM),1.04,1.1,1.02,1.08,1.04 (inactive),0.983 (inactive),0.969 (inactive),1.06 (inactive),0.977 (inactive),1 (inactive),0.988 (inactive),0.899 (inactive)
CCOc1ccc2nc(S(N)(=O)=O)sc2c1 [Ethoxzolamide] (20 µM),0.955,0.957,0.989,0.925,1.04 (inactive),0.934 (inactive),0.994 (inactive),1.27 (inactive),0.997 (inactive),0.981 (inactive),0.989 (inactive),1 (inactive)
Cc1c(C(=O)NN2CCCCC2)nn(-c2ccc(Cl)cc2Cl)c1-c1ccc(Cl)cc1 [Rimonabant] (20 µM),0.981,0.979,1,1.04,1.03 (inactive),0.906 (inactive),0.897 (inactive),1.01 (inactive),1.02 (inactive),1.04 (inactive),0.998 (inactive),0.841 (inactive)
Cc1c(Cl)cccc1Nc1ncccc1C(=O)O [Clonixin lysinate] (20 µM),1.13,1.07,1.02,1.43,1.01 (inactive),0.959 (inactive),1.01 (inactive),1.1 (inactive),1.03 (inactive),0.96 (inactive),1.04 (inactive),1.01 (inactive)
COc1ccc([C@@H]2CC(=O)c3c(O)cc(O[C@@H]4O[C@H](CO[C@@H]5O[C@@H](C)[C@H](O)[C@@H](O)[C@H]5O)[C@@H](O)[C@H](O)[C@H]4O)cc3O2)cc1O [Hesperidin] (20 µM),1.12,1.05,1.06,0.984,0.921 (inactive),1.26 (active),1.01 (inactive),1.01 (inactive),0.934 (inactive),0.986 (inactive),1.02 (inactive),0.982 (inactive)
CCCCOc1ccc(OCCCN2CCOCC2)cc1 [Pramoxine hydrochloride] (20 µM),1.11,0.971,1.17,0.899,0.904 (inactive),1.06 (inactive),1.01 (inactive),0.96 (inactive),0.976 (inactive),0.97 (inactive),1.02 (inactive),1.07 (inactive)
C=C(NC(=O)C(=C)NC(=O)c1csc(C2=N[C@@H]3c4csc(n4)[C@H]4NC(=O)c5csc(n5)[C@H]([C@](C)(O)[C@@H](C)O)NC(=O)[C@H]5CSC(=N5)/C(=C/C)NC(=O)[C@H]([C@@H](C)O)NC(=O)c5csc(n5)[C@]3(CC2)NC(=O)[C@H](C)NC(=O)C(=C)NC(=O)[C@H](C)NC(=O)[C@H]([C@@H](C)CC)N[C@@H]2C=Cc3c([C@H](C)O)cc(nc3[C@H]2O)C(=O)O[C@@H]4C)n1)C(N)=O [Thiostrepton] (20 µM),0.00647,1.05,1.14,0.164,0.968 (inactive),0.033 (active),0.0887 (active),1.03 (inactive),1.03 (inactive),1.02 (inactive),1.02 (inactive),0.084 (active)
COc1c(O[C@@H]2O[C@H](CO)[C@@H](O)[C@H](O)[C@H]2O)cc2c(c1OC)-c1ccc(SC)c(=O)cc1[C@@H](NC(C)=O)CC2 [Thiocolchicoside] (20 µM),0.996,1,0.975,0.686,1.1 (inactive),1.01 (inactive),1.02 (inactive),1.01 (inactive),1.02 (inactive),1 (inactive),0.991 (inactive),1.01 (inactive)
CN1C(C(=O)Nc2ccccn2)=C(O)c2sccc2S1(=O)=O [Tenoxicam] (20 µM),1.03,1.04,0.975,1.18,1.07 (inactive),1.01 (inactive),1.01 (inactive),1.05 (inactive),1.01 (inactive),1.01 (inactive),0.977 (inactive),0.959 (inactive)
COC(=O)C1=C(C)NC(C)=C(C(=O)OC2CCCN(Cc3ccccc3)C2)C1c1cccc([N+](=O)[O-])c1 (stereo not drawn) [Benidipine hydrochloride] (20 µM),1.1,1.23,1.02,0.864,0.929 (inactive),0.912 (inactive),0.983 (inactive),1.24 (inactive),1.02 (inactive),0.989 (inactive),1.02 (inactive),0.986 (inactive)
Clc1ccc(Cn2c(CN3CCCC3)nc3ccccc32)cc1 [Clemizole hydrochloride] (20 µM),1.15,1.01,1.05,0.643,0.939 (inactive),1.11 (inactive),0.858 (inactive),0.882 (inactive),0.958 (inactive),1.41 (active),1.01 (inactive),0.968 (inactive)

# Source: the supplement of paper PMC12494721
